For 20 compounds, growth inhibition results are on record in PubChem BioAssay (NCI).

The panel holds about 79,000 compounds, 15% with a hit somewhere; the sample as a whole holds those more often. Unmarked numbers belong to inactive results. Activity calls are given as the source filed them. No stated cut-off is given here; in the data, active means growth inhibition above about 70%; inactive means the rest.

The nature of test [1]: NCI Yeast Anticancer Drug Screen. Data for the rad50 strain (AID 155).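 Further: 0% = growth of vehicle-only cultures of the same strain.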 As to conditions: S. cerevisiae rad50 strain growth inhibition; at 50.0 µM; hits give high values. Put shortly:
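Readout: growth inhibition relative to vehicle-treated cultures. Compound exposure was carried out in a genetically defined yeast strain deficient in DNA damage repair.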

Test [2] in a line: NCI Yeast Anticancer Drug Screen. Data for the mec2-1 strain (AID 157). Conditions: S. cerevisiae mec2-1 strain, at 50.0 µM, hits give high values. Put shortly:
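Strain: mec2-1 (DNA repair/cell cycle alteration). Compound exposure, then growth measured; inhibition expressed relative to vehicle.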

The nature of test [3]: NCI Yeast Anticancer Drug Screen. Data for the sgs1 mgt1 strain (AID 161).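 Further: 0% = growth of cultures given vehicle only.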 As to conditions: S. cerevisiae sgs1 mgt1 strain, at 50.0 µM, hits give high values. A digest of the protocol: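 Inhibition of yeast growth, normalised to vehicle-treated controls, is reported for a strain bearing genetic alterations in DNA damage repair.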
Test [4] is described as follows: NCI Yeast Anticancer Drug Screen. Data for the cln2 rad14 strain (AID 165).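 Further: 0% = growth equal to vehicle treated cultures.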 As to conditions: S. cerevisiae cln2 rad14 strain, at 50.0 µM, hits give high values. A digest of the protocol: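 Compounds are applied to the cln2 rad14 yeast strain, and growth is then compared with that of vehicle-treated cultures to give inhibition.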
A short description of test [5]: NCI Yeast Anticancer Drug Screen. Data for the bub3 strain (AID 167). As to conditions: S. cerevisiae bub3 mutant strain, at 50.0 µM, hits give high values. A digest of the protocol:
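Readout: yeast growth inhibition, expressed relative to vehicle-only wells. The test organism is a mutant strain from a panel with lesions in DNA repair or checkpoint genes.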

A short description of test [6]: NCI Yeast Anticancer Drug Screen. Data for the mlh1 rad18 strain (AID 175). Conditions: S. cerevisiae mlh1 rad18 strain growth inhibition; at 50.0 µM; hits give high values. A digest of the protocol: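 Read-out is yeast growth inhibition, calculated against vehicle-only controls. The compound was applied to a strain engineered with DNA damage repair alterations.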

Turning to `CC(C)(C)OC(=O)C(C1NC(C(=O)O)C(C)(C)S1)N1C(=O)c2ccccc2C1=O` (stereo not given), the growth inhibition in test [1] is -29.8%; in test [2], -43%; in test [3], -53.7%; in test [4] it was -42.1%; in test [5] it was -56.4%; in test [6], -17.4%.

In the case of `Fc1cccc(Cl)c1CSc1n[nH]c(C(F)(F)F)n1`, the growth inhibition was -4.65% in test [1]; -24.1% in test [2]; 10.5% in test [3]; 3.2% in test [4]; 11.1% in test [5]; 2.45% in test [6].

With `CCCCCO[Si](OCCCCC)(OCCCCC)OCCCCC`, the growth inhibition in test [1] is 3.8%; in test [2], -9.3%; in test [3] it was 29.4%; in test [4], -4.4%; in test [5] it was 1.55%; in test [6], 10.9%.

Regarding `COc1ccc(C)cc1NC(=S)NC(=O)c1cccc([N+](=O)[O-])c1`, the growth inhibition was 2.25% in test [1]; 4.85% in test [2]; 4.45% in test [3]; -2.5% in test [4]; 20.2% in test [5]; 0.3% in test [6].

Regarding `CCOC(=O)CN(c1scc(-c2ccccc2)c1C(=O)OCC)S(=O)(=O)c1ccc(C)cc1`, the growth inhibition was -15.7% in test [1]; -28.6% in test [2]; 0.05% in test [3]; -57.6% in test [4]; -2.7% in test [5]; 0.85% in test [6].

On to `Nc1ccc(-c2ccccc2)cc1[N+](=O)[O-]`, for which the growth inhibition in test [1] was 33.2%; in test [2] it was -8.85%; in test [3], 16.1%; in test [4], -23.2%; in test [5], 21.1%; in test [6], 8.8%.

With `NCCN=C(N)C(N)=NCCN`, the growth inhibition in test [1] was 19.1%; in test [2], 5.3%; in test [3], -2.35%; in test [4], -54.5%; in test [5], 7.45%; in test [6], 8.1%.

Regarding `Cc1cccc(/C=N/Nc2ccc([N+](=O)[O-])cc2[N+](=O)[O-])c1C`, the growth inhibition is 11.2% in test [1]; -6% in test [2]; -5.1% in test [3]; -11.2% in test [4]; -15.6% in test [5]; 4% in test [6].

For the compound `O=[N+]([O-])c1cc(C(F)(F)F)ccc1Oc1cccc(C(F)(F)F)c1`, the growth inhibition in test [1] is -13.4%; in test [2] it was 2%; in test [3], 5.6%; in test [4], -64.8%; in test [5], 42.6%; in test [6], 16.9%.

In the case of `CCC[CH2][Sn]([C]#[C][Sn]([CH2]CCC)([CH2]CCC)[CH2]CCC)([CH2]CCC)[CH2]CCC`, the growth inhibition in test [1] was 99.6% (active); in test [2], 98.8% (active); in test [3], 99.5% (active); in test [4] it was 99.2% (active); in test [5], 99.3% (active); in test [6], 99.4% (active).

On to `CC(=O)C1(C)OC(c2ccccc2)=NC1=S` (stereo not given), for which the growth inhibition is 7.4% in test [1]; 14.3% in test [2]; 7.55% in test [3]; 14.9% in test [4]; -5.1% in test [5]; 9.35% in test [6].

For `COc1ccccc1N=Nc1c(-c2cccs2)nn(C(=S)SC)c1C(F)(F)F`, the growth inhibition was -3.5% in test [1]; 10.2% in test [2]; -21.6% in test [3]; -3.9% in test [4]; 18.7% in test [5]; 30.8% in test [6].

Turning to `C/C(=C/c1c(C)c([N+](=O)[O-])c(C)c(C)c1[N+](=O)[O-])C(=O)O`, the growth inhibition is -3.3% in test [1]; 38.8% in test [2]; 14.7% in test [3]; 11.4% in test [4]; 30.9% in test [5]; 37% in test [6].

Consider `CC(=O)ON(C(=O)c1ccccc1)c1ccccc1`, for which the growth inhibition is -1.7% in test [1]; 0.95% in test [2]; 4.3% in test [3]; -5.15% in test [4]; 7.05% in test [5]; 12.1% in test [6].

For the compound `COC(=O)c1s/c(=N\C(=S)N(C)C)n(-c2ccc(Cl)cc2)c1C(=O)OC`, the growth inhibition in test [1] is -0.4%; in test [2] it was 2.25%; in test [3] it was -4.1%; in test [4], -40.1%; in test [5], -21.9%; in test [6] it was -3.2%.

With `COC1(OC)N=C(N)C2(C#N)C(C)CC(=O)N(N(C)C)C12C#N` (stereo not given), the growth inhibition is 7.15% in test [1]; 6.1% in test [2]; -27.4% in test [3]; -2.7% in test [4]; -37.4% in test [5]; -34.9% in test [6].

As to `CC(=O)Cc1ccc([N+](=O)[O-])cc1`, the growth inhibition in test [1] was -0.1%; in test [2] it was -9.25%; in test [3], -15.9%; in test [4], -41.7%; in test [5] it was 4.15%; in test [6] it was 12.2%.

On to `CC1(C)C=C(N2CCCCC2)C(=O)c2ccccc21`, for which the growth inhibition in test [1] was -9.6%; in test [2], -2.25%; in test [3], -12.2%; in test [4], -16.4%; in test [5] it was -9.1%; in test [6], 5.15%.

Regarding `CCN1c2nc3ccccc3nc2N(CC)c2nc3ccccc3nc21`, the growth inhibition in test [1] was -30.1%; in test [2] it was 12.5%; in test [3] it was 23.9%; in test [4], 6.55%; in test [5], 3.45%; in test [6], 5.3%.

Regarding `CC/C(=N/NC(=O)c1ccccc1)c1ccccc1`, the growth inhibition in test [1] was -18.9%; in test [2], 9.5%; in test [3], 8.7%; in test [4], -19.4%; in test [5], 8.5%; in test [6], -17.7%.
